From PubChem BioAssay (EPA / NIEHS)
Records with an inconclusive call do not appear. Calls of active or inactive are those of the source. The calls were made as follows: active = hit-call score of the fitted dose curve at least 0.9, where 1 is the maximum; inconclusive = response in the unintended direction; inactive = score below 0.9.

Each molecule was assayed against D(1A) dopamine receptor (Homo sapiens) (UniProt P21728) (assay: NVS_GPCR_hDRD1: NovaScreen (NVS) G Protein-Coupled Receptor Assay for human Dopamine Receptor D1 (DRD1) (AID 2283269)).
Sequence of D(1A) dopamine receptor (Homo sapiens) (P21728 whole entry, looked up): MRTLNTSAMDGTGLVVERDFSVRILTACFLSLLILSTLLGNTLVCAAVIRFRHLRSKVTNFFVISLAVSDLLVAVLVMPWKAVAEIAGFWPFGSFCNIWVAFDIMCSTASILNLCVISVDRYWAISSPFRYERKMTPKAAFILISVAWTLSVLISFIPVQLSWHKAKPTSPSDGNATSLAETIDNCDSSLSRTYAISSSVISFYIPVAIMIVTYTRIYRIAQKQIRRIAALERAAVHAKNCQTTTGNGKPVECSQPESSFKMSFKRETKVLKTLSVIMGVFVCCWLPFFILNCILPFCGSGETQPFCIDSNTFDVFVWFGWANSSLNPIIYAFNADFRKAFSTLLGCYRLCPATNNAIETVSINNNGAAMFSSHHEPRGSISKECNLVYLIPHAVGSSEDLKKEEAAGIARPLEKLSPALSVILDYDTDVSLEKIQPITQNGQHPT
Protocol: NVS_GPCR_hDRD1 is a biochemical, single-readout assay that uses extracted gene-proteins from HEK293 in a cell-free assay. Measurements were taken 1 hour after chemical dosing in a 96-well plate.NVS_GPCR_hDRD1 is one of one assay component(s) measured or calculated from the NVS_GPCR_hDRD1 assay. It is designed to make measurements of radioligand binding, a form of binding reporter, as detected with scintillation counting signals by Filter-based radiodetection technology.Data from the assay component NVS_GPCR_hDRD1 was analyzed into 1 assay endpoint. This assay endpoint, NVS_GPCR_hDRD1, was analyzed in the positive analysis fitting direction relative to DMSO as the negative control and baseline of activity. Using a type of binding reporter, loss-of-signal activity can be used to understand changes in the binding as they relate to the gene DRD1. Furthermore, this assay endpoint can be referred to as a primary readout, because the performed assay has only produced 1 assay endpoint. To generalize the intended target to other relatable targets, this assay endpoint is annotated to the gpcr intended target family, where the subfamily is rhodopsin-like receptor.
Binding assays used specific radioligands (tritiated, iodinated) with non-radioactive competitive displacement ligands in agonist or antagonist protocols (as indicated) and various reference compounds and inhibitors to titrate specific binding to receptors and transporters. Most enzyme assays (CYPs, kinases, phosphatases, proteases, HDACs) used recombinant protein and specific substrates (fluorescence mostly, some colorimetric and radioactive) and inhibitors, followed by a biochemical separation of substrate and product. All assays for the biochemical HTS were initially run in duplicate at a single concentration (10 uM for CYP450 assays and 25 uM for all others). […] Each assay was run with positive and negative controls, and concurrent controls on every plate. The follow-up (secondary) screen tested active chemical-pairs in concentration series, as well as a few additional assays not tested in the primary screen, some selected negative inactives, and several cases re-run in the concentration series for confirmatory purposes.

SMILES	outcome	AC50
CCOC(=O)CN	inactive	–
CN(c1nccc(=O)[nH]1)C1CCN(c2nc3ccccc3n2Cc2ccc(F)cc2)CC1	inactive	–
ClC(c1ccccc1)(c1ccccc1)c1ccccc1	inactive	–
CCCCSCCCC	inactive	–
CC(C)(N=C=O)c1cccc(C(C)(C)N=C=O)c1	–	43.7 µM (active)
C[C@@H]1CCN(C(=O)[C@H](CCCN=C(N)N)NS(=O)(=O)c2cccc3c2NC[C@H](C)C3)[C@@H](C(=O)O)C1	–	17 µM (active)
CN(C)C(=S)SC(=S)N(C)C	–	30.8 µM (active)
CCCCOCC	inactive	–
CCCCCCCCCCCCCCCC(=O)OC/C=C(C)/C=C/C=C(C)/C=C/C1=C(C)CCCC1(C)C	–	34.7 µM (active)
COCCc1ccc(OCC(O)CNC(C)C)cc1 (configuration not stated)	inactive	–
C=CCOC(=O)CCCCCC	inactive	–
CCC1CCCCC1	inactive	–
